# Inconclusive results are not listed. Where a call stands in place of a potency, no number is given. The source made the active and inactive calls. Calls come from the whole dose curve; as a rule, active = well fitted curve in the direction sought with a large enough effect; inconclusive = small, poorly fitted or top-dose-only effect, or another doubt; inactive = no such curve, though single readings can be large; an effect the other way counts as inactive or inconclusive.
# Assay: qHTS assay to identify small molecule inhibitors of chordoma cells - UCH-2 (AID 1259356)
# Settings: UCH-2 chordoma viability, CellTiter-Glo ATP luminescence, 48 h; series mostly up to 46.1 µM
row,SMILES,Potency
1,NC1CCN(c2nc3c(cc2F)c(=O)c(C(=O)O)cn3-c2ccc(F)cc2F)C1 (configuration not stated),inactive
2,O=C(Nc1cccc(C2=NCCN2)c1)Nc1cccc(C2=NCCN2)c1,inactive
3,CCCCCCCCCCCCCC[N+](C)(C)Cc1ccccc1,inactive
4,CC1(C)OC[C@@H]2O[C@@]3(C(=O)O)OC(C)(C)O[C@H]3[C@@H]2O1,inactive
5,C#C[C@]1(O)CC[C@H]2[C@@H]3CCC4=CC(=O)CC[C@@H]4[C@H]3CC[C@@]21CC,inactive
6,NCc1ccccc1Sc1ccccc1CO,inactive
7,CCC(C(=O)OCCOCCN(CC)CC)c1ccccc1 (configuration not stated),inactive
8,OC[C@H]1O[C@@H]2O[C@H]3[C@H](O)[C@@H](O)[C@@H](O[C@H]4[C@H](O)[C@@H](O)[C@@H](O[C@H]5[C@H](O)[C@@H](O)[C@@H](O[C@H]6[C@H](O)[C@@H](O)[C@@H](O[C@H]7[C@H](O)[C@@H](O)[C@@H](O[C@H]8[C@H](O)[C@@H](O)[C@@H](O[C@H]1[C@H](O)[C@H]2O)O[C@@H]8CO)O[C@@H]7CO)O[C@@H]6CO)O[C@@H]5CO)O[C@@H]4CO)O[C@@H]3CO,inactive
9,CCN(CC)CCOC(=O)C1(c2ccccc2)CCCC1,inactive
10,CCCCCCCCCCCCCCCCO,inactive
11,O=C(CCCN1CC=C(n2c(=O)[nH]c3ccccc32)CC1)c1ccc(F)cc1,inactive
12,NC(=O)C1(N2CCCCC2)CCN(CCCC(=O)c2ccc(F)cc2)CC1,inactive
13,CC(O)Cn1cnc2c1c(=O)n(C)c(=O)n2C (configuration not stated),inactive
14,COc1cc(C(=O)NCc2ccc(OCCN(C)C)cc2)cc(OC)c1OC,inactive
15,CC[N+](C)(CC)CCOC(=O)C(O)(c1ccccc1)C1CCCCC1 (configuration not stated),inactive
16,CCC1Nc2cc(Cl)c(S(N)(=O)=O)cc2S(=O)(=O)N1 (configuration not stated),inactive
17,CCCCCCCCNC(C)C(O)c1ccc(SC(C)C)cc1 (configuration not stated),inactive
18,CC(=O)NCCCCCC(=O)O,inactive
19,CN1CCC(OC(c2ccccc2)c2ccccc2)CC1,inactive

# Assay: P-glycoprotein substrates identified in KB-8-5-11 adenocarcinoma cell line, qHTS therapeutic library screen (AID 1346987); note: nearly all actives have a fitted effect of over 65% in size; note: potency is the fitted concentration of half-maximal effect
# Settings: KB-8-5-11 (P-gp overexpressing) viability, CellTiter-Glo, 72 h; series mostly up to 44.5 µM
# Procedure, shortened: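 Steps: plate 500 KB-8-5-11 cells/well in DMEM + 10% FCS (colchicine removed); pin compounds in dose-response; incubate 72 h, 37 degree C, 5% CO2; add CellTiter-Glo, 5 min; read luminescence.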
row,SMILES,Potency
1,CCC(CC)(CC(=O)Nc1cccc(/C=C/c2nc(C3CCC3)cs2)c1)C(=O)O,inactive
2,CC(C)Cn1cnc2c1c(=O)n(C)c(=O)n2C,inactive
3,Nc1nc(N)c(-c2ccccc2)s1,inactive
4,CC(C)Cc1ccc(CC(=O)O)cc1,inactive
5,FC1(F)C(F)(F)C(F)(F)C2(F)C(F)(F)C(F)(F)C(F)(F)C(F)(F)C2(F)C1(F)F (configuration not stated),inactive
6,O=C(CCN1CCN2CCCC2C1)N1c2ccccc2Sc2ccc(Cl)cc21 (configuration not stated),inactive
7,N=C(N)N1CCc2ccccc2C1,inactive
8,COc1cc([C@H]2Oc3cc([C@H]4Oc5cc(O)cc(O)c5C(=O)[C@@H]4O)ccc3O[C@@H]2CO)ccc1O,inactive
9,c1ccc(CC2=NCCN2)cc1,inactive
10,OCCOCCN1CCN(C2=Nc3ccccc3Sc3ccccc32)CC1,inactive
11,O=C(Nc1ncc([N+](=O)[O-])s1)c1cccs1,16.4 µM (active)
12,COc1ccc(CCN(C)CCCN2CCc3cc(OC)c(OC)cc3CC2=O)cc1OC,inactive
13,COc1ccc(S(=O)(=O)N2c3ccc(Cl)cc3[C@@](O)(c3ccccc3Cl)[C@H]2C(=O)N2CCC[C@@H]2C(N)=O)cc1OC,inactive
14,CCOc1ccccc1OCCN[C@H](C)Cc1ccc(OC)c(S(N)(=O)=O)c1,inactive
15,CCc1nn(CCCN2CCN(c3cccc(Cl)c3)CC2)c(=O)n1CCOc1ccccc1,10.3 µM (active)
16,NC1CCN(c2nc3c(cc2F)c(=O)c(C(=O)O)cn3-c2ccc(F)cc2F)C1 (configuration not stated),inactive
17,O=C(Nc1cccc(C2=NCCN2)c1)Nc1cccc(C2=NCCN2)c1,inactive

row,SMILES,Potency
1,CCCCCCCCCCCCCC[N+](C)(C)Cc1ccccc1,inactive
2,CC1(C)OC[C@@H]2O[C@@]3(C(=O)O)OC(C)(C)O[C@H]3[C@@H]2O1,inactive
3,C#C[C@]1(O)CC[C@H]2[C@@H]3CCC4=CC(=O)CC[C@@H]4[C@H]3CC[C@@]21CC,8.2 µM (active)
4,NCc1ccccc1Sc1ccccc1CO,inactive
5,CCC(C(=O)OCCOCCN(CC)CC)c1ccccc1 (configuration not stated),inactive
6,OC[C@H]1O[C@@H]2O[C@H]3[C@H](O)[C@@H](O)[C@@H](O[C@H]4[C@H](O)[C@@H](O)[C@@H](O[C@H]5[C@H](O)[C@@H](O)[C@@H](O[C@H]6[C@H](O)[C@@H](O)[C@@H](O[C@H]7[C@H](O)[C@@H](O)[C@@H](O[C@H]8[C@H](O)[C@@H](O)[C@@H](O[C@H]1[C@H](O)[C@H]2O)O[C@@H]8CO)O[C@@H]7CO)O[C@@H]6CO)O[C@@H]5CO)O[C@@H]4CO)O[C@@H]3CO,inactive
7,CCN(CC)CCOC(=O)C1(c2ccccc2)CCCC1,inactive
8,CCCCCCCCCCCCCCCCO,inactive
9,O=C(CCCN1CC=C(n2c(=O)[nH]c3ccccc32)CC1)c1ccc(F)cc1,inactive
10,CC(O)Cn1cnc2c1c(=O)n(C)c(=O)n2C (configuration not stated),inactive
11,COc1cc(C(=O)NCc2ccc(OCCN(C)C)cc2)cc(OC)c1OC,inactive
12,CC[N+](C)(CC)CCOC(=O)C(O)(c1ccccc1)C1CCCCC1 (configuration not stated),inactive
13,CCC1Nc2cc(Cl)c(S(N)(=O)=O)cc2S(=O)(=O)N1 (configuration not stated),inactive
14,CCCCCCCCNC(C)C(O)c1ccc(SC(C)C)cc1 (configuration not stated),11.6 µM (active)
15,CC(=O)NCCCCCC(=O)O,inactive
16,CN1CCC(OC(c2ccccc2)c2ccccc2)CC1,inactive
